Assay outcomes (PubChem)
An excerpt weighted towards active compounds, which were near 14% of everything screened.
USP17 block: inhibitors of human USP17 deubiquitinase; purified USP17, Ub-rhodamine cleavage fluorescence, 3 h; hit rate 6.5% among 47,000; inhibition, % at 50 µM; Ubiquitin carboxyl-terminal hydrolase 17-like protein 5 (Homo sapiens), A8MUK1
USP8 block: inhibitors of human USP8 deubiquitinase. hit rate 4.2% among 47,000. AID 1645853, 2021. Ubiquitin carboxyl-terminal hydrolase 8 (Homo sapiens), P40818. inhibition, % at 20 µM. purified USP8, Ub-rhodamine cleavage fluorescence, 30 min
USP30 block: inhibitors of human USP30 deubiquitinase | hit rate 5.3% among 47,000 | Ubiquitin carboxyl-terminal hydrolase 30 (Homo sapiens), Q70CQ3 | purified USP30, Ub-rhodamine cleavage fluorescence | inhibition, % at 25 µM
USP28 block: inhibitors of human USP28 deubiquitinase. Ubiquitin carboxyl-terminal hydrolase 28 (Homo sapiens), Q96RU2. purified USP28, Ub-rhodamine cleavage fluorescence, 30 min. inhibition, % at 25 µM. hit rate 3% among 47,000. AID 1645857, 2021
Each line names hits and unclear results; the compound was inactive in the other large screens. No stated cut-off is given here; in the data, active means inhibition above about 30%; inactive means the rest.

Cc1cccc(NC(=O)Nc2nnc(CC(=O)NCc3ccccc3)s2)c1	USP17 block 73
COc1ccc(-c2cc(C(C)=O)c(C)n2CCC(=O)NC2CCCCCC2)cc1	none
Cc1c(O)c(O)c(O)c(C=O)c1C=O	USP17 block 61.9, USP30 block 70.5, USP28 block 68.3
O=C(Nc1ccccc1Cl)c1csc(Cc2c(Cl)cccc2Cl)n1	USP17 block 37, USP30 block 48
COc1ccc(NC(=O)c2cc(-c3ccncc3)n(-c3ccc(F)cc3)n2)cc1OC	none
CC(=O)Nc1cccc(NC(=O)/C(=C/c2ccco2)n2nnnc2-c2ccccc2)c1	none
CNc1cc(C2CCCN2C(=O)c2ccc(C(C)C)[nH]c2=O)ccn1 (stereo not given)	none (no result: USP30 block, USP28 block)
O=C(CSc1nnc(Cc2ccccc2)o1)N1CCc2ccccc21	USP17 block 41.7
COc1ccccc1NC(=O)N(CCN1CCOCC1)Cc1cc2c(C)cc(C)cc2[nH]c1=O	none
CCN1C(=O)c2cccnc2Sc2cc(NC(=O)CCc3cccc(OC)c3)ccc21	USP28 block 43.7
Cn1c2ccccc2c2ncn(Cc3ccc(F)cc3)c(=O)c21	USP17 block 71.2, USP30 block 33.9, USP28 block 32.0
COc1ccc(NC(=O)Nc2cccc(-c3nnc(-c4ccccc4)o3)c2)cc1OC	USP30 block 51
O=c1oc2c3c(c(Cl)cc2c2c1CCCC2)OCN(Cc1ccccc1)C3	USP17 block 44.0, USP8 block 81.5
Cc1cccc(CSCCNC(=O)CN2C(=O)c3cccc4cccc2c34)c1	USP17 block 41
O=C(Nc1nc2ccc(F)cc2s1)c1cc(Cl)sc1Cl	USP8 block 70.1
O=C(NCc1ccc2c(c1)OCO2)c1ccccc1OCc1ccc(F)cc1	USP17 block 32.5, USP30 block 30.8
COc1cc2c(cc1NC(=O)c1ccc(-n3cnnn3)cc1)oc1ccccc12	USP17 block 52.6
N#Cc1cnn2ccc(-c3ccc4c(c3)CCC4)nc12	USP17 block 34 (no result: USP30 block, USP28 block)
COc1cc(NC(=O)c2cccc(F)c2)c(OC)cc1NC(=O)CN1CCOCC1	none
CC(C)(C)OC(=O)N1CCN(C(=O)Cn2c(=O)nc(-c3ccccc3)c3ccccc32)CC1	USP17 block 33, USP30 block 59
O=C(CCN1C(=O)c2cccnc2Sc2ccccc21)NCc1ccccc1F	none
Cc1ccc(-c2ccc(N3CCOCC3)nn2)cc1S(=O)(=O)N1CCOCC1	none (no result: USP17 block)
O=c1oc2c3c(c(Cl)cc2c2c1CCCC2)OCN(CCc1ccc(F)cc1)C3	USP17 block 43.1, USP8 block 41.2
Cc1nc2ccccc2nc1SCC(=O)NCCc1ccccc1	none
Cc1ccc(C(=O)NCc2ccc(C(=O)Nc3ccc(C)c(C)c3)o2)cc1	USP17 block 54, USP30 block 42
COc1ccccc1-c1noc2ncnc(NCc3ccco3)c12	none
Cc1cccc(Nc2cc(C3CCN(C(=O)c4cncnc4)CC3)ccn2)n1	USP30 block 32
Cc1ccc(C(=O)NCc2ccc(C(=O)Nc3cccc(C)c3)o2)cc1	USP17 block 60, USP30 block 44
CN(Cc1ccccc1)S(=O)(=O)c1ccc2[nH]c(=O)[nH]c2c1	USP17 block 37.4
COc1ccccc1NC(=O)CN1C(=O)c2cccnc2Sc2ccccc21	none
Cc1cnnn1-c1ccc(C(=O)Nc2cc(Cl)ccc2Cl)cc1	USP17 block 68.1
O=C(Nc1cccn(Cc2c(Cl)cccc2Cl)c1=O)c1ccccc1[N+](=O)[O-]	USP30 block 46.3, USP28 block 80.8
COc1ccc2c(c1)c1ncn(CCC3=CCCCC3)c(=O)c1n2C	USP30 block 31.2, USP28 block 47.4
CC(C)(C)OC(=O)N1CCC[C@@H]([C@H](O)c2nccs2)C1	none
COc1cccc(NC(=O)Cn2cnc(NC(=O)c3ccccc3)n2)c1	none
Cc1cc(C)cc(-c2nc(SCC(=O)N3CCCC3)c3c(=O)n(C)c(=O)n(C)c3n2)c1	USP30 block 36 (no result: USP17 block)
CCc1cc(=O)n(CC(=O)Nc2cccc(F)c2)c(N2CCOCC2)n1	none
CCOc1cccc(CNC(=O)C2c3ccccc3CC(=O)N2CC)c1 (stereo not given)	USP8 block 55
Cc1noc(C)c1CN1CCC(NC(=O)C2CCC2)C1 (stereo not given)	none
CCOc1ccc(NCc2nc3ccccc3n2Cc2ccccc2)cc1	USP8 block 42
COc1ccc2c(c1)c1ncn(CCN3CCNCC3)c(=O)c1n2C	none
Cc1ccc2c(=O)c(C(=O)N3CCOCC3)cn(CC(=O)NC3CCCCC3)c2n1	none
COc1ccc(CCNC(=O)C23CC4CC(CC(C4)C2)C3)cc1OC	none
O=C(NCc1nnc(SCC(=O)N2CCc3ccccc32)o1)c1cccs1	none
O=C(NC1CCCC1)c1ccc2c(c1)N(Cc1cccc(Cl)c1)C(=O)c1ccccc1S2	none
CCOc1ccc(Nc2cc(C(=O)NCCc3ccccc3)c3ccccc3n2)cc1	USP17 block 56
O=C(CCCn1c(=O)c2ccccc2n(Cc2ccc(F)cc2)c1=O)NCc1ccco1	none
Cn1c(=O)c2c(SCC(=O)N3CCCC3)nc(-c3ccccc3)nc2n(C)c1=O	none
Cc1ccc(Cl)cc1S(=O)(=O)N1CCC2(CC1)CC2c1nc(-c2cccnc2)no1 (stereo not given)	none
CCc1cc(=O)n(CC(=O)Nc2ccc(F)c(F)c2)c(N2CCOCC2)n1	none
CN1CCCc2cc(C(CNC(=O)c3ccccc3F)N3CCOCC3)ccc21 (stereo not given)	none
CC(NC(=O)c1cccc(S(=O)(=O)N2CCCC2)c1)c1cc2ccccc2o1 (stereo not given)	none (no result: USP17 block)
CCOc1ccc(NC(=O)CCn2c(-c3ccc(OC)cc3)cc(C(C)=O)c2C)cc1	USP17 block 70.3, USP30 block 80.1
CC1CCc2c(sc3ncnc(NC4CC4)c23)C1 (stereo not given)	none
Cc1ccc(CNC(=O)Cn2cc(S(=O)(=O)Cc3ccccc3)c3ccccc32)cc1	USP8 block 37.9
Cc1ccc(-c2nc(NC(=O)COc3cc(C)cc(C)c3)no2)cc1	none
Cc1sc2ncnc(OCc3ccc(F)cc3Cl)c2c1C	USP28 block 57.6
COc1cccc2cc(C(=O)N3CCc4nc(NC(=O)C5CCCO5)sc4C3)oc12 (stereo not given)	USP17 block 34.2
FC(F)(F)c1ccc(-c2nc(-c3ccc4c(c3)OCCCO4)cs2)cc1	USP30 block 33.4
O=C(Nc1nc2ccc(F)cc2s1)c1ccc2ccccc2n1	none
Cc1ccc(NC(=O)Cn2c(N3CCOCC3)nc3cc(C)n(C)c3c2=O)cc1	USP30 block 49
Cc1ccccc1C(=O)N1CCC2(CC1)N=C(c1ccccc1)C(=O)N2	none
Cc1ccc(N2CCN(CCc3nc4cc(NC(=O)Nc5ccccc5)ccc4n3C)CC2)cc1	USP17 block 42.9
CC1CCc2c(sc(N)c2C(=O)NC2CCCC2)C1 (stereo not given)	USP8 block 37
COc1ccc(C)cc1NC(=O)CN1C[C@]2(NC(C)=O)CN(C)CC[C@@H]2[C@H]1c1ccccc1	none
O=C(CCc1ccccc1)N1CC2(CCN(S(=O)(=O)c3ccccc3)C2)C1	none
